Measured values published in PubChem BioAssay.

assay: enhancers of glutamate uptake in motor neurons, MN-1 cell line (AID 1612); details: MN-1 motor neuron cells, stronger effect = higher value;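 also: tested at 1 µM final; 0% = mean of DMSO vehicle wells on each plate; positive means more glutamate uptake than control and negative means less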

| SMILES | glutamate uptake change |
| --- | --- |
| Oc1c(Br)cc(Br)c2cccnc12 | 4.76% |
| Cc1c(N(C)CS(=O)(=O)O)c(=O)n(-c2ccccc2)n1C | -8.12% |
| CCC(=O)O[C@H]1[C@H](O[C@@H]2[C@@H](C)[C@H](O[C@H]3C[C@@](C)(OC)[C@@H](O)[C@H](C)O3)[C@@H](C)C(=O)O[C@H](CC)[C@@](C)(O)[C@H](O)[C@@H](C)C(=O)[C@H](C)C[C@@]2(C)O)O[C@H](C)C[C@@H]1N(C)C | -11.5% |
| c1ccc(CN(CC2=NCCN2)c2ccccc2)cc1 | 16% |
| Cc1cc(CC(=O)O)n(C)c1C(=O)c1ccc(Cl)cc1 | -4.24% |
| CCN(CCCCOC(=O)c1ccc(OC)c(OC)c1)C(C)Cc1ccc(OC)cc1 (stereo unspecified) | 1.65% |
| OCC(O)CN1CCN(c2ccccc2)CC1 (stereo unspecified) | 0.23% |
| COc1c2occc2c(OC)c2c(=O)cc(C)oc12 | -7.03% |
| COc1cc(C(=O)NCc2ccc(OCCN(C)C)cc2)cc(OC)c1OC | 0.14% |
| COc1cc(NS(=O)(=O)c2ccc(N)cc2)ncn1 | 2.45% |
| Nc1ccc(S(N)(=O)=O)cc1 | -2.33% |
| CC(C)(Sc1cc(C(C)(C)C)c(O)c(C(C)(C)C)c1)Sc1cc(C(C)(C)C)c(O)c(C(C)(C)C)c1 | -0.51% |
| NS(=O)(=O)c1cc2c(cc1Cl)NC(CSCc1ccccc1)=NS2(=O)=O | -3.22% |
| O=C(O)c1ccccc1OP(=O)(O)O | -7.63% |
| O=C(O)c1ccccc1C(=O)Nc1ccc(S(=O)(=O)Nc2nccs2)cc1 | 2.49% |
| C=CCSCC1Nc2cc(Cl)c(S(N)(=O)=O)cc2S(=O)(=O)N1 (stereo unspecified) | -15.5% |
| CS(=O)(=O)c1ccc([C@@H](O)[C@@H](CO)NC(=O)C(Cl)Cl)cc1 | 16.7% |
| Cc1cc(=O)n(-c2ccccc2)n1C | -12.9% |
| CCN(CC)C(=O)N1CCN(C)CC1 | -11.4% |

| SMILES | glutamate uptake change |
| --- | --- |
| CN1CCC(OC(c2ccccc2)c2ccccc2)CC1 | 17.3% |
| CCOc1ccc(NC(C)=O)cc1 | -13.8% |
| Nc1ccc(S(=O)(=O)NC(=O)c2ccccc2)cc1 | -23.6% |
| CCN(CC)CCOC(=O)C(Cc1cccc2ccccc12)CC1CCCO1 (stereo unspecified) | -20.3% |
| Cc1cc(-c2ccccc2)nnc1NCCN1CCOCC1 | 4.73% |
| CN(Cc1cc(Br)cc(Br)c1N)C1CCCCC1 | -11.2% |
| COc1cc(NS(=O)(=O)c2ccc(N)cc2)nc(OC)n1 | -20.2% |
| CCN1CCCC(OC(=O)C(c2ccccc2)c2ccccc2)C1 (stereo unspecified) | 7.33% |
| O=C1OC(c2ccc(O)cc2)(c2ccc(O)cc2)c2ccccc21 | -16.5% |
| C[N+]12CCC(CC1)C(OC(=O)C(O)(c1ccccc1)c1ccccc1)C2 (stereo unspecified) | -0.25% |
| CC(=O)Oc1ccc(C(c2ccc(OC(C)=O)cc2)c2ccccn2)cc1 | 13% |
| NS(=O)(=O)c1cc(C(=O)O)c(NCc2ccco2)cc1Cl | -10.7% |
| CCCCCCc1ccc(O)cc1O | 15.5% |
| COc1ccc2cc3[n+](cc2c1OC)CCc1cc2c(cc1-3)OCO2 | 15.2% |
| O=C(O)c1ccccc1Nc1cccc(C(F)(F)F)c1 | -15.4% |
| C=C1c2cccc(O)c2C(O)=C2C(=O)[C@]3(O)C(O)=C(C(N)=O)C(=O)[C@@H](N(C)C)[C@@H]3[C@@H](O)[C@H]12 | -2.5% |
| CCOc1ccc(Cc2nccc3cc(OCC)c(OCC)cc23)cc1OCC | 33.7% |
| Cc1cc(NC(=O)C2=C(O)c3ccccc3S(=O)(=O)N2C)no1 | 11.8% |
| Cc1ncc([N+](=O)[O-])n1CCO | 20.8% |

assay: reducers of polyQ inclusions in PC12 cells, cell-based, NGF-treated PC12, GFPQ80 (AID 1614); details: PC12 NGF-treated GFP-polyQ80 inclusion reduction;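 also: lower means fewer inclusions and 0 means no inclusions at all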

| SMILES | inclusion score |
| --- | --- |
| Cc1c(N(C)CS(=O)(=O)O)c(=O)n(-c2ccccc2)n1C | 2 |
| c1ccc(CN(CC2=NCCN2)c2ccccc2)cc1 | 2 |
| Cc1cc(CC(=O)O)n(C)c1C(=O)c1ccc(Cl)cc1 | 2 |
| CCN(CCCCOC(=O)c1ccc(OC)c(OC)c1)C(C)Cc1ccc(OC)cc1 (stereo unspecified) | 2 |
| OCC(O)CN1CCN(c2ccccc2)CC1 (stereo unspecified) | 2 |
| COc1c2occc2c(OC)c2c(=O)cc(C)oc12 | 2 |
| COc1cc(C(=O)NCc2ccc(OCCN(C)C)cc2)cc(OC)c1OC | 2 |
| COc1cc(NS(=O)(=O)c2ccc(N)cc2)ncn1 | 2 |
| Nc1ccc(S(N)(=O)=O)cc1 | 2 |
| CC(C)(Sc1cc(C(C)(C)C)c(O)c(C(C)(C)C)c1)Sc1cc(C(C)(C)C)c(O)c(C(C)(C)C)c1 | 2 |
| NS(=O)(=O)c1cc2c(cc1Cl)NC(CSCc1ccccc1)=NS2(=O)=O | 2 |
| O=C(O)c1ccccc1OP(=O)(O)O | 2 |
| O=C(O)c1ccccc1C(=O)Nc1ccc(S(=O)(=O)Nc2nccs2)cc1 | 2 |
| C=CCSCC1Nc2cc(Cl)c(S(N)(=O)=O)cc2S(=O)(=O)N1 (stereo unspecified) | 2 |
| CS(=O)(=O)c1ccc([C@@H](O)[C@@H](CO)NC(=O)C(Cl)Cl)cc1 | 2 |
| Cc1cc(=O)n(-c2ccccc2)n1C | 2 |
| CCN(CC)C(=O)N1CCN(C)CC1 | 2 |

| SMILES | inclusion score |
| --- | --- |
| CN1CCC(OC(c2ccccc2)c2ccccc2)CC1 | 2 |
| CCOc1ccc(NC(C)=O)cc1 | 1.5 |
| Nc1ccc(S(=O)(=O)NC(=O)c2ccccc2)cc1 | 2 |
| CCN(CC)CCOC(=O)C(Cc1cccc2ccccc12)CC1CCCO1 (stereo unspecified) | 2 |
| Cc1cc(-c2ccccc2)nnc1NCCN1CCOCC1 | 1 |
| COc1cc(NS(=O)(=O)c2ccc(N)cc2)nc(OC)n1 | 2 |
| CCN1CCCC(OC(=O)C(c2ccccc2)c2ccccc2)C1 (stereo unspecified) | 1.5 |
| C[N+]12CCC(CC1)C(OC(=O)C(O)(c1ccccc1)c1ccccc1)C2 (stereo unspecified) | 2 |
| CC(=O)Oc1ccc(C(c2ccc(OC(C)=O)cc2)c2ccccn2)cc1 | 2 |
| NS(=O)(=O)c1cc(C(=O)O)c(NCc2ccco2)cc1Cl | 2 |
| COc1ccc2cc3[n+](cc2c1OC)CCc1cc2c(cc1-3)OCO2 | 2 |
| O=C(O)c1ccccc1Nc1cccc(C(F)(F)F)c1 | 2 |
| C=C1c2cccc(O)c2C(O)=C2C(=O)[C@]3(O)C(O)=C(C(N)=O)C(=O)[C@@H](N(C)C)[C@@H]3[C@@H](O)[C@H]12 | 1 |
| CCOc1ccc(Cc2nccc3cc(OCC)c(OCC)cc23)cc1OCC | 2 |
| Cc1cc(NC(=O)C2=C(O)c3ccccc3S(=O)(=O)N2C)no1 | 2 |
| Cc1ncc([N+](=O)[O-])n1CCO | 2 |
